Data on eight molecules can be found in PubChem BioAssay (NCI).

What all share (test): NCI-60 one-dose screen, 48 h (100 = growth as untreated, 0 = no growth, -100 = all killed)
One experiment relates to SK-MEL-2 melanoma. The following applies: 10 µM unless noted.
The subject of a further experiment is SN12C renal. The following applies: 10 µM unless noted.
For the next experiment, the system named is UO-31 renal. The note with it: 10 µM unless noted.
The next experiment has as its system TK-10 renal. The following applies: 10 µM unless noted.
The next experiment concerns ACHN renal. The note with it: 10 µM unless noted.
For another experiment, the system named is CAKI-1 renal. The following applies: 10 µM unless noted.
A further experiment deals with A498 renal. The note with it: 10 µM unless noted.
The subject of another experiment is CCRF-CEM leukemia. The following applies: 10 µM unless noted.
For the next experiment, the system named is SR leukemia. The note with it: 10 µM unless noted.
The next experiment deals with RPMI-8226 leukemia. The following applies: 10 µM.
The subject of the next experiment is OVCAR-8 ovarian. The note with it: 10 µM unless noted.
For another experiment, the system named is OVCAR-5 ovarian. The following applies: 10 µM unless noted.
The test system of another experiment is OVCAR-4 ovarian. The following applies: 10 µM unless noted.
Another experiment concerns SK-OV-3 ovarian. The following applies: 10 µM.
Another experiment has as its system IGROV1 ovarian. The following applies: 10 µM unless noted.
Another experiment concerns OVCAR-3 ovarian. The following applies: 10 µM unless noted.
In a further experiment the test system is HS 578T breast. The note with it: 10 µM unless noted.
The next experiment relates to MOLT-4 leukemia. The note with it: 10 µM unless noted.
A further experiment has as its system NCI/ADR-RES ovarian. The note with it: 10 µM unless noted.

About 83,000 compounds went through this panel and 20% of them were active in at least one assay; those are over-represented in the sample as a whole.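 Growth was measured after 48 h exposure to one concentration of compound in 96-well plates. Values under 10 count as active.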 A number with no mark means an inactive call. Activity calls are given as the source filed them.

Regarding `O=C(O)CCN1CCN(c2cccc(Cl)c2)CC1`, the growth is 107% in the experiment on SK-MEL-2 melanoma; 100% in the experiment with SN12C renal; 106% with UO-31 renal; 138% with TK-10 renal; 94.8% with ACHN renal; 87.6% in the experiment with CAKI-1 renal. The growth was 94.2% in the experiment with A498 renal; 105% in the experiment with CCRF-CEM leukemia; 88% in the experiment on SR leukemia; 112% with RPMI-8226 leukemia; 99.1% in the experiment on OVCAR-8 ovarian; 98.9% with OVCAR-5 ovarian. Also, the growth was 92% in the experiment on OVCAR-4 ovarian; 104% in the experiment on SK-OV-3 ovarian; 105% in the experiment with IGROV1 ovarian; 122% in the experiment with OVCAR-3 ovarian; 105% with HS 578T breast.

For `CCOC(=O)c1sc(NC(=O)CN2CCC(Cc3ccccc3)CC2)nc1C`, the growth was 133% in the experiment with SK-MEL-2 melanoma; 106% in the experiment with SN12C renal; 80.4% with UO-31 renal; 106% in the experiment on TK-10 renal; 107% in the experiment on ACHN renal; 99.4% in the experiment with CAKI-1 renal. Besides, the growth in the experiment on A498 renal was 100%; in the experiment on CCRF-CEM leukemia, 94.1%; in the experiment on MOLT-4 leukemia it was 84.3%; in the experiment on SR leukemia, 83.7%; in the experiment on OVCAR-8 ovarian, 110%; in the experiment on OVCAR-5 ovarian, 103%. Besides, the growth is 98.6% with OVCAR-4 ovarian; 102% in the experiment with SK-OV-3 ovarian; 87.6% in the experiment on IGROV1 ovarian; 108% in the experiment with OVCAR-3 ovarian; 83.4% in the experiment with HS 578T breast; 94.1% in the experiment with NCI/ADR-RES ovarian.

With `COc1ccc(OC)c2ncccc12`, the growth with SK-MEL-2 melanoma was 87.5%; with SN12C renal it was 101%; in the experiment with UO-31 renal, 64.4%; with TK-10 renal, 108%; with ACHN renal, 94.7%; in the experiment with CAKI-1 renal it was 95.7%. Moreover, the growth in the experiment with A498 renal is 101%; in the experiment with CCRF-CEM leukemia it was 92.4%; with MOLT-4 leukemia, 93.1%; in the experiment on RPMI-8226 leukemia it was 94.9%; in the experiment with OVCAR-8 ovarian, 103%; with OVCAR-5 ovarian, 107%. The growth in the experiment with OVCAR-4 ovarian is 102%; in the experiment with SK-OV-3 ovarian, 96.7%; with IGROV1 ovarian it was 106%; in the experiment on OVCAR-3 ovarian, 110%; in the experiment with HS 578T breast, 107%; in the experiment with NCI/ADR-RES ovarian it was 100%.

As for `COc1ccc(-c2cc(=O)oc3c4c(ccc23)OCN(Cc2ccc(F)cc2)C4)cc1`, the growth in the experiment with SK-MEL-2 melanoma was 94.2%; with SN12C renal it was 58.6%; in the experiment on UO-31 renal, 42.7%; in the experiment with TK-10 renal, 62.4%; in the experiment on ACHN renal, 64.7%; in the experiment with CAKI-1 renal, 51.7%. The growth with A498 renal is 38.9%; in the experiment on CCRF-CEM leukemia, 52.4%; in the experiment on MOLT-4 leukemia it was 39.9%; with SR leukemia, 54.7%; in the experiment with RPMI-8226 leukemia, 30.1%; in the experiment with OVCAR-8 ovarian, 56.7%. The growth was 80.2% with OVCAR-5 ovarian; 35.2% with OVCAR-4 ovarian; 74.3% with SK-OV-3 ovarian; 64.5% with IGROV1 ovarian; 52.4% in the experiment on OVCAR-3 ovarian; 83.1% in the experiment on HS 578T breast. In the experiment on NCI/ADR-RES ovarian, the growth was 45.9%.

As to `O/N=C/c1cccs1`, the growth in the experiment on SK-MEL-2 melanoma is 116%; with SN12C renal, 106%; in the experiment on UO-31 renal it was 89.1%; in the experiment on TK-10 renal, 118%; with ACHN renal, 97%; in the experiment on CAKI-1 renal, 91.7%. For the same molecule, the growth was 102% with A498 renal; 101% with CCRF-CEM leukemia; 85.5% in the experiment with MOLT-4 leukemia; 96.8% with SR leukemia; 112% in the experiment on RPMI-8226 leukemia; 98.3% in the experiment on OVCAR-8 ovarian. The growth in the experiment with OVCAR-4 ovarian was 115%; with SK-OV-3 ovarian, 118%; with IGROV1 ovarian, 108%; with OVCAR-3 ovarian it was 119%; in the experiment on HS 578T breast, 116%; with NCI/ADR-RES ovarian, 121%.

For the molecule `O=C1C2CC3C(CC2C(=O)[N]1[Sn]([c]1ccccc1)([c]1ccccc1)[c]1ccccc1)C1(Cl)C(Cl)=C(Cl)C3(Cl)C1(Cl)Cl` (centres undefined), the growth in the experiment with SK-MEL-2 melanoma is -93.5% (active); in the experiment on SN12C renal, -87.3% (active); in the experiment with UO-31 renal, -98.3% (active); in the experiment on TK-10 renal, -100% (active); in the experiment with ACHN renal, -99.8% (active); in the experiment with CAKI-1 renal it was -92.8% (active). The growth is -95.5% (active) in the experiment with A498 renal; -46.1% (active) in the experiment on MOLT-4 leukemia; -50.1% (active) in the experiment on SR leukemia; -52.3% (active) in the experiment on RPMI-8226 leukemia; -97.5% (active) in the experiment on OVCAR-8 ovarian; -100% (active) in the experiment with OVCAR-5 ovarian. In addition, the growth is -83% (active) in the experiment on OVCAR-4 ovarian; -100% (active) with SK-OV-3 ovarian; -66.2% (active) in the experiment on IGROV1 ovarian; -97.3% (active) in the experiment on OVCAR-3 ovarian; -20% (active) in the experiment with HS 578T breast; -55.5% (active) with NCI/ADR-RES ovarian.

For the molecule `COc1ccc(-c2c3c(N)c4c(nc3nc3c2c(C)nn3-c2ccccc2)CCCCC4)cc1`, the growth in the experiment with SK-MEL-2 melanoma is 83.3%; in the experiment on SN12C renal it was 93%; with UO-31 renal it was 61.6%; with TK-10 renal, 74.8%; in the experiment on ACHN renal, 77.9%; with CAKI-1 renal, 84.2%. Further, the growth with A498 renal is 87.9%; in the experiment on CCRF-CEM leukemia it was 48%; in the experiment with MOLT-4 leukemia, 49.5%; in the experiment with RPMI-8226 leukemia, -4.18% (active); with OVCAR-8 ovarian, 83.2%; with OVCAR-5 ovarian it was 86.3%. In addition, the growth with OVCAR-4 ovarian is 67.8%; in the experiment on SK-OV-3 ovarian it was 85.6%; with IGROV1 ovarian, 86.7%; in the experiment on OVCAR-3 ovarian, 72.6%; in the experiment with HS 578T breast, 101%; with NCI/ADR-RES ovarian, 86.9%.

For the molecule `Cc1nc2cc(Nc3nc(Nc4ccc(F)cc4)nc(-c4cccs4)n3)ccc2n1Cc1ccccc1`, the growth is 72.9% in the experiment with SK-MEL-2 melanoma; 70.3% in the experiment with SN12C renal; 36.5% in the experiment on UO-31 renal; 62.7% in the experiment with TK-10 renal; 45.6% in the experiment with ACHN renal; 70.2% in the experiment on CAKI-1 renal. The growth in the experiment with A498 renal is 56%; in the experiment on CCRF-CEM leukemia, 27.2%; with MOLT-4 leukemia it was 23.5%; in the experiment on SR leukemia it was 18%; in the experiment on RPMI-8226 leukemia, -0.339% (active); with OVCAR-8 ovarian it was 37%. Besides, the growth is 51% with OVCAR-4 ovarian; 95.1% in the experiment on SK-OV-3 ovarian; 48.3% with IGROV1 ovarian; 66.7% in the experiment on OVCAR-3 ovarian; 50.3% in the experiment on HS 578T breast; 57.3% in the experiment with NCI/ADR-RES ovarian.
